Assay results taken from article PMC5540273 (PLoS ONE, 2017).

Assays:
Details in all cases: concentration: 1 μM,replicates: in singlicate; n = 1
MAP3K15 = system: MAP3K15
MAP3K1 = system: MAP3K1
MAP3K2 = system: MAP3K2
MAP3K3 = system: MAP3K3
MAP3K4 = system: MAP3K4
MAP4K2 = system: MAP4K2
MAP4K3 = system: MAP4K3
MAP4K4 = system: MAP4K4
MAP4K5 = system: MAP4K5
MAPKAPK2 = system: MAPKAPK2
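Also: KINOMEscan kinase panel screen.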

SMILES	%Inh (MAP3K15) [%]	%Inh (MAP3K1) [%]	%Inh (MAP3K2) [%]	%Inh (MAP3K3) [%]	%Inh (MAP3K4) [%]	%Inh (MAP4K2) [%]	%Inh (MAP4K3) [%]	%Inh (MAP4K4) [%]	%Inh (MAP4K5) [%]	%Inh (MAPKAPK2) [%]
C[C@@H](Oc1cc(-n2cnc3cc(-c4ccncc4)ccc32)sc1C(N)=O)c1ccccc1Cl [GSK479719]	18	91.9	10	1	13	24	65	13	85	0
Cc1cccc2c(-c3ccncc3)c(-c3ccc(F)cc3)nn12.Cl [GW461487]	100	13	19	0	20	0	0	9	0	0
CC(=O)Nc1nc2cnc(Nc3cc(NC(=O)c4cccc(CC(C)(C)C#N)c4)ccc3C)nc2s1	22	13	0	36	0	0	0	7	0	0
NC(=O)c1ccc(-c2cc3ncnc(SCC(=O)O)c3s2)cc1	0	0	0	0	0	0	0	5	1	0
CC(C)c1nc(-c2cccc(NS(=O)(=O)c3ccccc3)c2)c(-c2ccnc(Nc3ccc4c(c3)CN(C)CC4)n2)s1 [GSK1649598]	30	6	98.5	84	79	0	96.9	95.5	98.9	0
CC(=O)c1c(-c2ccncc2)[nH]c(-c2ccncc2)c1C [GW493036]	0	5	0	0	9	0	0	16	0	23
N#Cc1cccc(C(=O)NC2CCN(c3ccnc(Nc4ccc(F)cc4)n3)C2)c1 (stereo not drawn) [GSK1379708]	0	1	11	0	33	0	0	7	1	14
CN1CCN(CCCNc2nccc(-c3c(-c4ccc(F)cc4)nn4cc(C(N)=O)ccc34)n2)CC1 [GW622475]	0	24	0	0	16	0	0	65	33	0
CCn1c(-c2nonc2N)nc2cncc(Br)c21 [SB-738004]	18	10	0	0	3	40	0	3	0	10
CCCC(=O)Nc1n[nH]c2ncccc12 [SB-601436]	29	0	5	34	11	5	0	0	0	16
O=C(Nc1n[nH]c2cc(-c3ccco3)ccc12)C1CC1 [SB-737447]	17	0	23	24	0	2	5	21	0	0
COc1cccc(C2=C(Nc3cccc(Cl)c3)C(=O)NC2=O)c1 [SB-341556]	21	28	17	29	15	0	84	19	2	20
COC(=O)Nc1nc2cc(Oc3ccc(NC(=O)Nc4cc(C(F)(F)F)ccc4Cl)cc3)ccc2[nH]1.Cl [GW697465]	0	14	0	0	1	0	0	12	23	14
COC(=O)c1cccc(NC(=O)NC2CCN(c3ccnc(NCc4ccc(F)cc4)n3)CC2)c1 [GSK1379860]	0	24	8	0	22	0	0	0	0	0
CS(=O)c1ccc(-c2coc3ccc(-c4n[nH]c(=O)o4)cc23)cc1 (stereo not drawn)	37	0	0	11	5	2	1	0	0	0
CNC(=O)c1ccccc1Nc1nc(Nc2cccc(CS(C)(=O)=O)c2)ncc1C.O=CO [GSK1520489]	9	10	94.4	94	85	96.3	91	0	4	0
Cc1ccn2nc(-c3ccc(F)cc3)c(-c3ccncc3)c2c1.Cl [GW457859]	0	0	0	0	0	2	0	14	0	15

SMILES	%Inh (MAP3K15) [%]	%Inh (MAP3K1) [%]	%Inh (MAP3K2) [%]	%Inh (MAP3K3) [%]	%Inh (MAP3K4) [%]	%Inh (MAP4K2) [%]	%Inh (MAP4K3) [%]	%Inh (MAP4K4) [%]	%Inh (MAP4K5) [%]	%Inh (MAPKAPK2) [%]
CS(=O)(=O)Nc1ccc(-c2ccnc3[nH]ccc23)cc1 [GSK993273]	37	18	58	32	0	30	44	2	0	0
Cn1ccc2ncnc(Oc3ccc(NC(=O)Nc4cccc(C(F)(F)F)c4)c(F)c3)c21	0	0	0	18	13	0	20	17	40	22
COc1cc2ncn(-c3cc(OCC4CCCCC4)c(C(N)=O)s3)c2cc1OC [GSK204559]	0	30	0	0	0	0	0	35	38	0
CN(c1ccccc1CNc1nc(Nc2ccc3c(c2)CC(=O)N3)ncc1C(F)(F)F)S(C)(=O)=O	0	0	61	63	6	17	42	0	13	0
Cn1ccc2ncnc(Oc3ccc(NC(=O)Nc4cnn(C(C)(C)C)c4)c(Cl)c3)c21	0	7	0	9	1	4	0	52	0	7
CCn1c(-c2nonc2N)nc2cncc(CNC3CCNCC3)c21.Cl [SB-747651]	3	6	13	0	14	0	0	0	0	19
c1ccc(Oc2ccc(Nc3ccnc4ccc(-c5ccccn5)cc34)cc2)cc1 [GW407034]	0	14	14	0	17	0	11	21	13	24
Cl.Cl.NC[C@H](CC1CCCCC1)NC(=O)c1ccc(-c2ccnc3[nH]ccc23)s1 [GSK1581428]	25	12	40	33	10	95.7	47	20	12	0
Cn1cc(-c2cccc3c(N)c(C(N)=O)nnc23)cn1	7	29	14	30	95	0	8	22	14	0
Nc1nccc(-c2ccc3c(N)n[nH]c3c2)n1 [GSK1034945]	0	20	10	0	5	67	4	6	0	79
CC(C)S(=O)(=O)N1CCN(Cc2ccc3c(c2)nc(NC(=O)c2ccsc2)n3C[C@H](O)c2ccccc2)CC1 [GW635815]	0	8	47	53	53	84	0	45	2	0
C[C@@H]1CNc2c(sc3ccc4nc(-c5ccc(O)cc5)ccc4c23)C(=O)N1	61	0	12	11	16	85	31	26	13	99
CN(c1cccc(CNc2nc(Nc3ccc4c(c3)CC(=O)N4)ncc2C(F)(F)F)c1)S(C)(=O)=O	0	0	44	11	3	0	18	34	0	0
Cn1ccc2ncnc(Oc3ccc(NC(=O)Nc4cc(C(C)(C)C)on4)c(Cl)c3)c21	0	18	9	17	9	0	11	94	25	0
Cc1ccc2c(-c3ccnc(Nc4ccc(C(F)(F)F)cc4)n3)cnn2n1 [GW819776]	10	0	20	0	0	0	0	0	0	0
CSc1nccc(-c2c(-c3ccc(F)cc3)ncn2CCCN2CCOCC2)n1.Cl [SB-217146]	0	0	23	1	0	0	0	0	0	0
